The results in this text go back to PubChem BioAssay (NCATS).

The nature of assay [1]: Cell Viability - MRC5 (AID 434; calls by dose curve;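 note: potency is the fitted concentration of half-maximal effect; potency reflects cytotoxicity seen as loss of intracellular ATP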). As to conditions: MRC5 lung fibroblast viability, qHTS. The method, boiled down:
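MRC5 normal human lung fibroblasts, 1500 cells/well, exposed to compound for 40 hr at 37 C. Cellular ATP was read by CellTiter-Glo luminescence; data normalized to DMSO and 100 uM tamoxifen, with AC50 from Hill fits.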

The nature of assay [2]: Cell Viability - HUV-EC-C (AID 542). Note: nearly all actives have a fitted effect of over 35% in size. Note: potency is the fitted concentration of half-maximal effect. Particulars: HUV-EC-C endothelial cell viability, qHTS; series mostly up to 92.2 µM. The gist of the method: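 qHTS cytotoxicity: HUV-EC-C, 1000 cells/well, 5 hr settle, compound 40 hr 37 °C, CellTiter-Glo, luminescence. AC50 via Hill equation.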
Assay [3] is described as follows: Cellular Toxicity (caspase-3) HepG2 (AID 654).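 Note: cells exposed to compound for 16 hours before reading; 0% = DMSO alone and 100% = caspase signal from 100 µM tamoxifen.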 Particulars: HepG2 caspase-3 activation, luminescence; series mostly up to 92.2 µM. The method, boiled down:
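Cells plated 5 hr at 37 °C, compound added, incubated 16 hr at 37 °C. Caspase-Glo 3/7 reagent followed, 20 min at room temperature, then luminescence read. Activation scored as signal increase; AC50 from Hill fit.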

Assay [4] is described as follows: Cellular Toxicity (caspase-3) HUV-EC-C (AID 656). Particulars: HUV-EC-C cells, caspase-3 activation (apoptosis); series mostly up to 92.2 µM. The gist of the method: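 Luminescent caspase-3/7 activation (aminoluciferin substrate cleavage) in HUV-EC-C cells after 16 hr compound exposure, 37°C. Signal normalized to DMSO basal and 100 uM tamoxifen as 100%; AC50 from concentration-response fitted with the Hill equation.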

A short description of assay [5]: Cellular Toxicity (caspase-3) SHSY5Y (AID 657). Particulars: SH-SY5Y caspase-3 activation; series mostly up to 91.7 µM. The method, boiled down: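 Luminescent caspase-3/7 readout (aminoluciferin release) in SH-SY5Y cells after 16 h compound exposure in complete medium. Activity scaled between DMSO basal and 10 uM staurosporine as 100%; concentration-response fitted to Hill equation for AC50.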

Assay [6] is described as follows: Cellular Toxicity (caspase-3) Mesangial (AID 660).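 Note: combined caspase 3 and 7 activity read by Caspase-Glo luminescence.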 Particulars: mesangial cells, normalized: DMSO 0%, 100 µM tamoxifen 100%; series mostly up to 91.7 µM. The gist of the method:
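Mesangial cells, 1000/well, 5 h settle at 37 °C; compound 16 h, 37 °C; Caspase-Glo 3/7 reagent 20 min RT; luminescence. Norm.: DMSO = 0%, tamoxifen 100 uM = 100%. AC50, Hill fit.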

The nature of assay [7]: Cellular Toxicity (caspase-3) SK-N-SH (AID 661). As to conditions: SK-N-SH caspase-3 activation, qHTS, DMSO as zero, staurosporine as full; series mostly up to 91.7 µM. The gist of the method:
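Human neuroblastoma SK-N-SH, 1500 cells/well, 5 hr pre-incubation, then compound 16 hr, 37 °C. Caspase-Glo 3/7 reagent, 1 hr RT, luminescence. Norm. to DMSO/10 uM staurosporine; Hill-fit AC50.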

Assay [8] is described as follows: Cellular Toxicity (caspase-3) H-4-II-E (AID 663). Particulars: H-4-II-E rat hepatoma; Potency: caspase-3 activation; series mostly up to 92.2 µM. The gist of the method: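 Rat hepatoma H-4-II-E cells (1500/well) plated 5 hr, then exposed to compound titrations for 16 hr at 37 °C. Caspase-Glo 3/7 luminescence read after 20 min at RT; data normalized to DMSO and 100 uM tamoxifen, AC50 from Hill fits.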

Assay [9] is described as follows: Cellular Toxicity (caspase-3) N2a (AID 665).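 Note: compound exposure lasted 16 h at 37 °C before readout.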 As to conditions: N2a cells, luminescence, normalized: DMSO 0%, 10 µM staurosporine 100%; series mostly up to 92.2 µM. The method, boiled down: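 N2a cells, 1500/well, 5 h settle at 37 °C; cpd 16 h, 37 °C; Caspase-Glo 3/7, 1 h RT; luminescence. Norm: DMSO = 0, 10 uM staurosporine = 100%. AC50, Hill fit.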
A short description of assay [10]: Cellular Toxicity (caspase-3) NIH 3T3 (AID 666).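 Note: 0% = DMSO basal and 100% = 100 µM tamoxifen stimulation.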 As to conditions: NIH 3T3 caspase-3 activation, apoptosis/toxicity, 0% DMSO, 100% is 100 µM tamoxifen; series mostly up to 92.2 µM. The method, boiled down:
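Luminescence from aminoluciferin released by caspase-3/7 cleavage of a peptide substrate served as read-out. Mouse fibroblast NIH 3T3 cells were exposed to compounds over a concentration range for 16 hours, and AC50 values came from standard Hill modelling.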

The nature of assay [11]: Cellular Toxicity (caspase-3) Renal Proximal Tubule (AID 667).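 Note: cells exposed to compound for 16 hours at 37 °C before detection.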 As to conditions: renal proximal tubule cells, primary cells freshly taken from rat; Potency: caspase-3 activation; series mostly up to 91.7 µM. The method, boiled down: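 Luminescent caspase 3/7 signal from peptide-aminoluciferin cleavage measures apoptosis in freshly isolated rat kidney proximal tubule cells after 16 h compound exposure. Concentration-response data are normalized to DMSO and 10 uM staurosporine, and AC50 values come from Hill equation fits.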

Assay [12] in a line: MultiTox-Fluor Cytotoxicity Assay - LYMP1-001 - Dead Cells (AID 946). Note: potency is the fitted concentration of half-maximal effect. As to conditions: LYMP1-001 lymphoblastoid cells, dead-cell protease fluorescence; series mostly up to 92.2 µM. The gist of the method:
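In this qHTS, 15 uM tetraoctylammonium bromide defined 100% and DMSO defined basal activity. Lymphoblastoid cells (LYMP1-001, 2500 per well) received compound for 16 hr at 37 C before a fluorogenic dead-cell substrate readout at 485/520 nm.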

Assay [13] is described as follows: MultiTox-Fluor Cytotoxicity Assay - LYMP1-003 - Dead Cells (AID 961). Note: nearly all actives have a fitted effect of over 70% in size. Note: potency is the fitted concentration of half-maximal effect. As to conditions: LYMP1-003 lymphoblastoid cells, dead-cell protease fluorescence; series mostly up to 92.2 µM. The gist of the method:
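Acute toxicity is scored as increased dead-cell protease activity in human lymphoblastoid LYMP1-003 cells after 16 h compound exposure in complete culture medium. Activity is normalized to DMSO basal and 15 uM tetraoctylammonium bromide as full response.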

A short description of assay [14]: MultiTox-Fluor Cytotoxicity Assay - LYMP1-003 - Live Cells (AID 962).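 Note: 0% = DMSO only and full loss = 92 µM tetraoctylammonium bromide; cytotoxic hits lower the live-cell protease signal.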 Particulars: LYMP1-003 lymphoblastoid cells, MultiTox-Fluor live-cell protease fluorescence; series mostly up to 92.2 µM. The gist of the method: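 qHTS, 1536-well; 2500 cells/well LYMP1-003; 5 hr 37 C settle; cpd 16 hr 37 C; MultiTox-Fluor reagent 60 min RT; live-cell protease fluor. 405/510; Hill-fit AC50; tetraoctylammonium bromide pos. ctrl.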

Assay [15] in a line: Cell Viability - LYMP1-003 - Assay at 24 hr (AID 963).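 Note: plate controls were DMSO only for no effect and tetraoctylammonium bromide positive control for full effect.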 Particulars: LYMP1-003 lymphoblastoid cell viability; series mostly up to 92.2 µM. The gist of the method: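 Cells seeded at 2500/well, 5 hr at 37 C; compounds added; 24 hr at 37 C; CellTiter-Glo added, 30 min room temperature; luminescence read. Decrease in ATP taken as cytotoxicity, AC50 from Hill modelling.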
Assay [16] in a line: Cell Viability - LYMP1-002 - Assay at 24 hr (AID 993). Note: % is set by controls: 0 for no effect and ±100 for the full control effect. As to conditions: LYMP1-002 lymphoblastoid cells viability; series mostly up to 92.2 µM. The gist of the method:
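Cells plated 2500/well, 5 hr 37 C; compounds added, 24 hr 37 C; CellTiter-Glo added, 30 min RT; luminescence read. Tetraoctylammonium bromide positive control. Hill-equation AC50.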

Assay [17] can be described thus: qHTS Assay for Identification of Small Molecule Inducers of Hypoxia Response (AID 2120; active = well fitted curve in the direction sought with a large enough effect in the signal ratio, with a control signal flat, not every such curve was filed as active; the % refers to the signal ratio; note: 0% is about no effect). As to conditions: hypoxia response reporter cells, beta-lactamase ratio readout; series mostly up to 104 µM. The method, boiled down: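 ME-180 HRE-bla cells plated in Opti-MEM/0.5% dialyzed FBS, rested 4-5 h, then dosed with compound titrations by pin tool. After 17 h at 37 degrees C, CCF4 dye loaded 2.5 h at RT; 460/530 nm ratio gave %Activity and AC50.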

Assay [18] deals with Peroxisome proliferator-activated receptor alpha (Homo sapiens) (UniProt Q07869). Kind of assay: qHTS assay for small molecule agonists of the peroxisome proliferator-activated receptor alpha (PPARalpha) signaling pathway (AID 651778). Note: % of control where 0% means no effect. As to conditions: PathHunter PPARalpha complementation, chemiluminescence, 6 h; max response: stronger effect = higher value. The gist of the method:
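Enzyme-fragment complementation assay in which ligand-bound PPARalpha translocates and forms an active enzyme that generates chemiluminescence. Cells were plated overnight, exposed to compound for 6 hr at 37 C, and then given detection reagent for 60 min at room temperature.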

A short description of assay [19]: qHTS assay for small molecule agonists of the antioxidant response element (ARE) signaling pathway measured by Nrf2-dependant transcriptional activity - cell viability counter screen (AID 720653; active = well fitted curve in the direction sought with a large enough effect in the repeat runs; an effect the other way counts as inactive or inconclusive; note: % is set by controls: 0 for no effect and ±100 for the full control effect). As to conditions: ARE-bla HepG2 viability, CellTiter-Glo ATP luminescence, 16 h; max response: stronger effect = lower value. The method, boiled down:
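ARE-bla HepG2 cells treated with compounds for 16 h at 37C; this counter screen measures viability as intracellular ATP by CellTiter-Glo luminescence after 30 min at room temperature.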

The nature of assay [20]: qHTS assay for cell viability of the p53RE-bla HCT-116 cell line (AID 743292). Note: % is set by controls: 0 for no effect and ±100 for the full control effect; nearly all actives have a fitted effect of over 55% in size. As to conditions: p53RE-bla HCT-116 viability, ATP luminescence, 16 h; series mostly up to 95 µM. The method, boiled down:
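Compound-exposed HCT-116 (p53RE-bla) cells, 4,000 per well, were kept 16 h at 37 C following a 5 h preincubation. Cell number was estimated from total ATP by CellTiter-Glo luminescence read after 30 min at room temperature.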

Where “and” joins values, the source holds several entries; their conditions need not be identical. Equal values may be shown once. Unmarked numbers belong to inactive results. Records with an inconclusive call do not appear. Calls of active or inactive are those of the source. Unless noted, calls come from the whole dose curve; as a rule, active = well fitted curve in the direction sought with a large enough effect; inconclusive = small, poorly fitted or top-dose-only effect, or another doubt; inactive = no such curve, though single readings can be large; an effect the other way counts as inactive or inconclusive.

Chain of Peroxisome proliferator-activated receptor alpha (Homo sapiens) (Q07869 whole entry, looked up, the tested form may be a part): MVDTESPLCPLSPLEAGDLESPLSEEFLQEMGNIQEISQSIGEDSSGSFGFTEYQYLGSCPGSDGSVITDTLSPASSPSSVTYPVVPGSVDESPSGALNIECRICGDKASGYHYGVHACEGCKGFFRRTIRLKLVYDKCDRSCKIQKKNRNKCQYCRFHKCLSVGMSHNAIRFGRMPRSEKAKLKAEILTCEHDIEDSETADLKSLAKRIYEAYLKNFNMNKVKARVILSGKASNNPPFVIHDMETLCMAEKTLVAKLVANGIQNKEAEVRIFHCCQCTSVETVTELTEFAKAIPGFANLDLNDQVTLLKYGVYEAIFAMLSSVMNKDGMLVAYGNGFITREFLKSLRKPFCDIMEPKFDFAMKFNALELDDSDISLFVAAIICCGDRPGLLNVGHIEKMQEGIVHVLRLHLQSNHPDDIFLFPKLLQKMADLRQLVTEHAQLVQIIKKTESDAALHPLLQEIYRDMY

Take `C=C(C#N)C(=O)OCC`: in [1], the Potency is more than 92 µM. In addition, the Potency entry in [2], in assay [3], in assay [4], in [5], in assay [8] and in assay [11] was “inactive” in each case. The Potency result in assay [12], in [13], in assay [14], in assay [15], in assay [16] and in assay [17] was “inactive” each time. In addition, the Potency entry in assay [20] is “inactive”. Also, the molecule was classed as inactive in assay [6], in assay [7], in assay [9] and in [10]. The max response in assay [18] is -1.15%; in [19], -14.3%.
For the molecule `O=C=Nc1ccc(Cl)c(Cl)c1`, the Potency result in [3], in [4], in assay [5], in assay [8], in assay [11] and in [14] was “inactive” throughout. Besides, the Potency entry in assay [15], in assay [16], in assay [17] and in assay [20] was “inactive” in each case. Moreover, the molecule was called inactive in [6], in assay [7], in assay [9] and in [10]. Also, the max response is 21.6% in [18] and -6.45% in [19].
For `O=C1c2ccccc2C(=O)C1(O)O`, the Potency in assay [1] was 44.8 µM (active). Also, the Potency result in assay [2], in assay [3], in [4], in assay [5], in assay [8] and in assay [11] was “inactive” each time. Also, the Potency result in [12], in assay [13], in assay [14], in [15], in assay [16] and in assay [17] was “inactive” throughout. In assay [20], the Potency entry is “inactive”. Further, the result in [6], in assay [7], in [9] and in [10] was inactive. The values for the max response in assay [18] and in [19] were 0.0449% and -29.9%, respectively.
Regarding `CN(C)c1ccc(C(=N)c2ccc(N(C)C)cc2)cc1`, the Potency entry in assay [3], in assay [4], in [11], in [15], in assay [16] and in assay [17] was “inactive” each time. For the same molecule, the Potency entry in [20] is “inactive”. For the same molecule, the molecule was classed as inactive in assay [6], in assay [9] and in [10]. Besides, the results for the Potency in assay [12] and in assay [13] were 39.8 µM (active) and 50.1 µM (active), respectively. Besides, the figures for the max response in assay [18] and in assay [19] were -0.198% and -25.3%, respectively.
On to `O=[N+]([O-])c1cc(N(CCO)CCO)ccc1NCCO`, for which, in assay [1], the Potency is 67.7 µM. Further, the Potency entry in [3], in assay [4], in assay [5], in assay [8], in assay [11] and in [12] was “inactive” in each case. Besides, the Potency entry in assay [13], in assay [14], in [15], in assay [17] and in [20] was “inactive” in each case. The molecule was classed as inactive in assay [6], in assay [7], in [9] and in assay [10]. Further, the max response is -11.2% and -4.73% in [18]; -24.7% in [19].
In the case of `O=Nc1ccc(Nc2ccccc2)cc1`, the Potency entry in assay [3], in assay [4], in [5], in assay [11], in assay [17] and in assay [20] was “inactive” in each case. Moreover, the molecule was called inactive in assay [6], in assay [7], in [9] and in assay [10]. The max response in assay [18] was -0.677% and -6.11%; in assay [19] it was -2.32% and -16.8%.
Consider `Cc1cc(-c2ccc(N=Nc3cc(S(=O)(=O)O)c4ccccc4c3N)c(C)c2)ccc1N=Nc1cc(S(=O)(=O)O)c2ccccc2c1N`, for which the Potency is more than 92 µM in [1] and 25.1 µM (active) in assay [2]. Moreover, the Potency entry in [3], in assay [4], in [5], in assay [8], in assay [11] and in assay [12] was “inactive” each time. The Potency entry in [14], in assay [15], in assay [16] and in assay [17] was “inactive” throughout. Besides, the molecule was classed as inactive in assay [6], in assay [7], in [9] and in assay [10]. The max response in assay [18] is -11.9%; in assay [19] it was -27.3%.
